From PubChem
Only some compounds are listed: those with a hit (about 8% of all), similar ones and a draw of the others.
HT1080 IDH1KD tx = toxicity to HT-1080 IDH1 knockdown cells (counter line); 360,000 tested, 2% active; Potency, µM (doses to about 46.1 µM), inactives show at the highest dose activity, negative = toxicity, usual class: cytotoxic; HT-1080 IDH1 knockdown viability, ATP luminescence, 48 h; AID 686971;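 further: 0% = DMSO wells and -100% = cell-free medium wells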
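Using the IDH1-knockdown HT-1080 line run in the same batch and compound series as the NT line, viability after 48 h at 37 °C was determined by CellTiter-Glo luminescence and expressed as % activity.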
HT1080-NT tox = kills 2HG-producing HT-1080-NT fibrosarcoma cells; HT-1080-NT fibrosarcoma viability, CellTiter-Glo ATP luminescence, 48 h; Potency, µM (doses to about 46.1 µM), for inactives: at the highest dose activity, negative = less viability, hits mostly cytotoxic; 360,000 tested, 1.6% active; AID 686970;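 further: NT is the 2HG producing partner of a matched IDH1 knockdown line; 0% = DMSO-treated cells and -100% = media-only wells without cells; nearly all actives have a fitted effect of over 55% in size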
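HT-1080-NT fibrosarcoma cells (2HG-overproducing), 750 cells/well in RPMI with 5% FBS, dosed after 2 h and incubated 48 h at 37C. CellTiter-Glo luminescence normalized to DMSO and no-cell wells; concentration-response curves fitted and classed.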
SW480 rereplic = DNA re-replication induction in SW480 cells. SW480 DNA re-replication, Hoechst DNA content imaging, 48 h. Potency, µM (doses to about 46.1 µM), for inactives: at the top dose re-replication activation, actives largely listed as activators. 340,000 tested, 1.8% active; further: % of control where 0% means no effect; nearly all actives have a fitted effect of over 55% in size
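Per well, 250 cells were exposed to pinned compound for 48 hr. Nuclear DNA was visualised with Hoechst (40 min, 37 C) and total object intensity recorded by fluorescence scanning.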
MCF10A rereplic = induces DNA re-replication in MCF 10a normal breast cells | AID 624296 | 350,000 tested, 2.9% active | MCF 10A DNA re-replication, Hoechst nuclear intensity, 48 h | Potency, µM (series often up to 46.1 µM), for the others: at the top dose activity, positive = re-replication, actives largely listed as activators; further: % of control where 0% means no effect; nearly all actives have a fitted effect of over 50% in size
KB-V1 MDR tox = kills drug-selected multidrug resistant KB-V1 cells. KB-V1 MDR cells viability, CellTiter-Glo, 72 h. Potency, µM (series often up to 46.1 µM), actives largely listed as cytotoxic. 400,000 tested, 3.4% active. AID 1347076; further: on the % scale 0 is the no-effect control and ±100 the full control effect; nearly all actives have a fitted effect of over 60% in size
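In this primary screen, KB-V1 cells overexpressing P-gp are incubated with library compounds (lowest to highest concentration) for 72 h at 37 degrees C before a luminescent ATP viability read.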
KB-3-1 tox = kills parental KB-3-1 adenocarcinoma cells; KB-3-1 viability, CellTiter-Glo ATP luminescence, 72 h; Potency, µM (doses to about 46.1 µM), usual class: cytotoxic; 400,000 tested, 1.4% active; further: on the % scale 0 is the no-effect control and ±100 the full control effect; nearly all actives have a fitted effect of over 60% in size
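Cytotoxicity in the drug-sensitive parental line KB-3-1 was scored as loss of CellTiter-Glo luminescence following 72 h incubation with compound. Values come from curve fitting of normalized concentration-response data.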
* = called active by the depositor; i = inactive; u = inconclusive; x = no result given; ! = a repeat was not active; [ ] = remark or other dose. The call rests on the fitted dose curve; in most records, active means well fitted curve in the direction sought with a large enough effect; inconclusive means small, poorly fitted or top-dose-only effect, or another doubt; inactive means no such curve, though single readings can be large; an effect the other way counts as inactive or inconclusive. Potency means the concentration at half of the fitted maximal effect.

SMILES | HT1080 IDH1KD tx | HT1080-NT tox | SW480 rereplic | MCF10A rereplic | KB-V1 MDR tox | KB-3-1 tox
Cc1cc(C)cc(-n2nc(C)cc2N)c1 | -2% | -14% | -1% | 1% | i | i
Cc1c(Cc2ccccc2)c(=O)oc2c(CN(C)C)c(O)c(Cl)cc12 | -26% | -2% | -6% | 18µM* | 9.2µM* | u
CCOc1ccc2nc(NC(=O)CSc3nc(-c4ccccc4)c(C#N)c(=O)[nH]3)sc2c1 | 10% | -11% | 1% | u | i | i
C=CCN(Cc1nc(-c2ccccc2)no1)C(=O)c1ccoc1C | 4% | -1% | -1% | 6% | u | i
CC1(C(=O)Nc2ccc(Cl)c(C(F)(F)F)c2)Cc2c(-c3cccc(C(N)=O)c3)ccnc2O1 (configuration not stated) | u | 23µM* | x | x | u | i
O=C(Nc1nc(-c2cccs2)c(-c2cccs2)s1)C1CCCC1 | -18% | -1% | -9% | u | 21µM* | u
COc1ccc(CNc2ncc(-c3ccccc3)n2C)cc1 | -3% | -7% | -4% | -10% | i | i
CCCCCCNC(=O)c1cn(CC)c2cc(N3CCN(C)CC3)c(F)cc2c1=O | u | 16µM* | u | u | i | i
COC(=O)[C@@H]1[C@@H](C#N)C2(c3ccccc3-c3ccccc32)N(c2ccc(Cl)cc2)N1C#N | 23µM* | 23µM* | u | 5.2µM* | u | u
COc1ccc(S(=O)(=O)n2nc(OC(=O)c3c(-c4ccccc4Cl)noc3C)cc2N)cc1 | u | u | -4%[9.22 µM] | 1.6µM* | i | u
COc1cccc(-n2nnc3c(=O)n(Cc4c(F)cccc4Cl)cnc32)c1 | 11% | 11% | -1% | u | i | i
Cc1cc(C(=O)N/N=C/c2ccc3c(c2)OCO3)c(C)o1 | u | -25% | -49% | -49% | u | i
CCOc1ccc(OCc2ccc(C(=O)N3N=C(C(F)F)CC3(O)C(F)F)o2)cc1 (configuration not stated) | u | u | 4% | 1% | 16µM* | i
Cc1cccc(C(=O)N2CCc3cc(-c4csc(NC(=O)CN5CCCC5)n4)ccc32)c1 | 16µM* | 21µM* | u | 16µM* | u | i
COc1ccc(N=Nc2c(N)nn(C)c2N)cc1 | 22% | 15% | -4% | 1% | i | i
Cc1cccc(Nc2nc(-c3c(C)nc4ccccn34)cs2)c1 | u | u | u | -3% | 7.3µM* | u
CCOC(=O)c1c(-n2cnnn2)sc2c1CCCC2 | 3% | 2% | 1% | 3% | i | i
O=[N+]([O-])c1ccccc1S(=O)(=O)NCCC1=CCCCC1 | 7% | 12% | -2% | 20% | 15µM* | i
CCNC(=O)CSc1nc2cc([N+](=O)[O-])ccc2n1-c1cccc(C(F)(F)F)c1 | 1% | -10% | 1% | 2% | i | i
CCCS(=O)(=O)c1c(S(=O)(=O)CCC)c2c(N)cccn2c1C(=O)OC | 0% | -9% | 5% | -5% | i | i
Fc1cccc(NC(=S)NNc2c3ccccc3nc3ccccc23)c1 | 21µM* | u | -11% | -1% | u | u
Cc1ccc(S(=O)(=O)Nc2ccccc2[N+](=O)[O-])cc1 | 1% | -2% | x | x | i | i
COc1ccc(C(=O)OCC(=O)NCC2CCCCC2)cc1F | -10% | -21% | 19% | 8.2µM* | i | i
COc1cccc(/C=C/C(=O)OCC(=O)c2ccccc2)c1OC | 0% | 2% | -6% | -5% | i | i
COc1ccccc1/C=N/NC(=O)c1cccc(NC(=O)c2ccccc2Cl)c1 | 11% | -2% | 0% | 2% | i | i
SMILES | HT1080 IDH1KD tx | HT1080-NT tox | SW480 rereplic | MCF10A rereplic | KB-V1 MDR tox | KB-3-1 tox
COc1ccc(OC)c(-c2nnc(NC(=O)C(C)Sc3nncn3C)s2)c1 (configuration not stated) | 0% | -4% | -12% | -4% | i | i
COc1cc(OC)cc(-c2nnc(SCC(=O)N(C(C)C)C(C)C)o2)c1 | -1% | 4% | -1% | u | i | i
N#CC1=C(N)C(C#N)(C#N)[C@H](c2ccncc2)[C@H]2CC3(CC=C12)OCCO3 | -4% | -3% | -4% | -4% | i | i
O=C(CSCc1cccc(Br)c1)N/N=C/c1ccc2c(c1)OCO2 | -21% | -3% | u | u | i | 18µM*
CCOc1ncccc1C(=O)OCC(=O)Nc1cccc(C(C)=O)c1 | 1% | 14% | -6% | -1% | i | i
Cc1nn(Cc2cccc(C(=O)NC34CC5CC(CC(C5)C3)C4)c2)c(C)c1Br | u | u | 7% | 9.2µM* | u | i
Cc1cccn2cc(CNc3ccccc3)nc12 | 11% | 2% | -3% | 13% | u | i
Cc1ccc(C)n1-c1cccc(S(=O)(=O)N2CCOCC2)c1 | -23% | -10% | u | 18µM* | i | i
CC1=NN(C(=O)Cn2nc([N+](=O)[O-])cc2C)C(O)(C(F)(F)F)C1 (configuration not stated) | 13% | 12% | -1% | 2% | i | i
CCNC(=S)N(Cc1cc2c(C)ccc(C)c2[nH]c1=O)C1CCCC1 | 0% | -9% | 3.7µM* | u | i | u
Cc1ccc(SCC(=O)Nc2nccs2)cc1 | 11% | 2% | -1% | -2% | i | i
N#CC1=C(N)NC(SCC(=O)c2ccc(Cl)cc2)=C(C#N)C12CCCC2 | u | u | 14% | 5% | i | i
Oc1cccc(/C=N/NC(=S)Nc2cccnc2)c1O | u | u | u | u | i | 10µM*
